Hits are enriched below; roughly 3.8% of the tested compounds scored in any of these assays.
HSF1 activator – HSF-1 activators, primary screen, NIH3T3-HGL cells, MG132 stress, luminescence, single point | NIH3T3-HGL HSF-1 luciferase reporter, 8 h; 100% = twice DMSO control signal | activation, % at 9 µM | 300,000 tested, 1.7% active;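 active = mean replicate activation of at least 50% with a set share of replicates each reaching 50%; inconclusive = only one of those two conditions met; inactive = mean below 50% and too few replicates reaching it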
MITF act – activators of MITF-driven TRPM1 promoter reporter, primary screen, cell-based, SK-MEL-5, luciferase, single point; SK-MEL-5 TRPM1-promoter luciferase, 24 h; % of positive control, neutral wells = 0; 300,000 tested, 0.75% active; activation, % at 12.5 µM; AID 588334, 2011;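 active = mean activation of at least 80% with every replicate also reaching 80%; inconclusive = mean reaches 80% but some replicate falls short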
Wnt act – Wnt/beta-catenin pathway activators, primary screen, cell-based, plate reader, single point; 300,000 tested, 1.2% active; AID 743398, 2014; Wnt/beta-catenin reporter cell assay, activator; activation, % at 9.35 µM; in the data active = activation above about 30%, passing the limit was not always enough; inconclusive = no clear call, values can overlap the other calls
esBAF inh – Bmi1 luciferase reporter increase in mESCs, primary screen, esBAF inhibitor project, mouse ES cells, Bmi1 luciferase knock-in, single point | 24 h; 100% = twice the neutral-well signal | reporter increase, % at 12.5 µM | 350,000 tested, 2% active; in the data active = activation above about 40%; inconclusive = no clear call, values can overlap the other calls;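 also: a rise in the Bmi1 reporter signal indicates esBAF inhibition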
HSF1 inhib – HSF1 inhibitors in luciferase reporter cells, primary screen, cell-based, NIH3T3, luminescence; NIH3T3-HGL HSE-luciferase, MG132-induced, luminescence 8 h; stronger effect = lower value; activity change, negative = inhibition, % at 7.5 µM (by protocol); 300,000 tested, 0.77% active;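 active = more than half of replicate wells show activity change below -50%, luminescence cut by over half; inconclusive = some wells, but at most half, below -50%; inactive = no replicate well below -50%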;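 also: luciferase reports HSF-1 transcriptional activity via heat shock element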
Numbers stand for hits; 0 = inactive; ? = inconclusive; - = no result given.

SMILES	HSF1 activator	MITF act	Wnt act	esBAF inh	HSF1 inhib
COc1ccc(OCC(=O)N2CCN(c3cccc(C(F)(F)F)c3)CC2)cc1	0	-	0	-	-87
O=C(N/N=C/c1ccc(OC2CSC2)cc1)c1ccccc1	0	0	-	67	0
Cc1cccc(C)c1NC(=O)C(C)N1CCCC1 (stereo not given)	75	0	0	0	0
COc1ccc(NC(=O)Nc2cccc(F)c2)c(OC)c1	0	0	0	0	0
Cc1cccc(-n2ncc3c(Nc4ccc(F)cc4)ncnc32)c1	51	0	0	71	0
Cc1ccc(F)cc1NC(=O)CCc1c(C)nn(-c2ccc(N3CCCCC3)nn2)c1C	0	0	0	65	0
CCCNC(=O)N[C@@H]1CC[C@H](CCn2cc(C3CC3)nn2)O[C@@H]1CO	-	-	-	0	-
O=C(Cc1ccccc1)N[C@H]1CC[C@@H](CC(=O)N2CCCCC2)O[C@@H]1CO	-	-	-	0	-
C[C@@H]1CCCCO[C@H](CN(C)C(=O)Nc2ccc3c(c2)OCO3)[C@H](C)CN([C@@H](C)CO)C(=O)c2cc(NC(=O)Nc3ccccc3)ccc2O1	-	-	-	0	-
C[C@@H]1CN([C@@H](C)CO)C(=O)CCCn2cc(nn2)CO[C@@H]1CN(C)S(=O)(=O)c1ccccc1	-	-	-	0	-
Cc1ccc2cc3cc(C(=O)NC4CC4)oc3nc2c1	0	0	31	45	0
Cc1ccccc1CN1CCNC1=O	0	0	-	0	0
O=S(=O)(N[C@H]1CC[C@H](CCn2cc(C3CC3)nn2)O[C@H]1CO)c1ccc(Cl)cc1	-	-	-	0	-
CCn1cc(CN(C)C(=O)/C=C/c2ccc([N+](=O)[O-])cc2)c(C)n1	0	0	0	0	0
O=C(Nc1ncccc1O)c1ccc2ccccc2c1	0	0	63	0	0
COC(=O)/C(C(C)=O)=C(\C=C\N(C)C)N(C)C	0	0	0	0	0
COc1cccc(-c2nc(-c3ccc(Br)o3)no2)c1	0	0	45.4	-	0
COc1ccc(CCNC(=O)Nc2ccc3c(c2)OCO3)cc1OC	0	0	0	-	0
OC(COc1c(F)cc(Br)cc1F)CN1CCN(c2ccc(F)cc2)CC1 (stereo not given)	0	-	0	0	-87
O=C(Nc1nc(-c2ccccc2)ns1)c1ccncc1	0	0	?	-	0
CCCCC#Cc1ccc2c(c1)COc1c3ccccc3nn1-2	0	0	0	71	0
Cc1cccnc1NC(=S)NCCc1ccccc1	0	?	39.6	?	0
Cc1ccc(NC(=O)C2C3C=CC(O3)C2C(=O)O)cc1C (stereo not given)	0	-	0	0	0
COc1ccc(NC(=S)NCCSc2ccc(C)cc2)c(OC)c1	0	0	61.0	-	0
CNC[C@@H]1Oc2ccc(NS(=O)(=O)c3ccc(C)cc3)cc2C(=O)N([C@@H](C)CO)C[C@H]1C	-	-	-	0	-
SMILES	HSF1 activator	MITF act	Wnt act	esBAF inh	HSF1 inhib
CO[C@H]1CN(C)C(=O)c2cc(NC(C)=O)ccc2OC[C@@H](C)N(C(=O)CC2CC2)C[C@@H]1C	-	-	-	0	-
O=c1c2ccccc2nc2n1CCc1c-2[nH]c2ccccc12	-	0	41	0	-
COc1ccc(-c2noc(-c3ccoc3C)n2)cc1OC	0	89	0	-	0
O=C(CN1CCOCC1)NCC[C@@H]1CC[C@H](NC(=O)Nc2ccc(Cl)cc2)[C@H](CO)O1	-	-	-	0	-
O=C([C@@H]1[C@@H](CO)[C@@H]2Cn3c(cccc3=O)[C@H]1N2CC1CC1)N1CCc2ccccc2C1	-	-	-	0	-
COc1cccc(/C(C)=N/NC(=O)c2ccc(N(C)C)cc2)c1	0	0	-	53.0	0
Cc1c(Cl)cccc1NC(=O)c1cccc(OC(F)F)c1	0	0	0	50	-72
C[C@@H]1CN([C@H](C)CO)C(=O)Cc2cc(NS(=O)(=O)c3ccc(F)cc3)ccc2O[C@H]1CN(C)C(=O)Nc1cccc2ccccc12	-	-	-	0	-
CCC(=O)N1C[C@@H](O)COC[C@H]2O[C@H](CC(=O)NCc3ccccc3Cl)CC[C@@H]21	-	-	-	0	-
C[C@H](CO)N1C[C@H](C)[C@H](CN(C)C(=O)Nc2ccc3c(c2)OCO3)OCc2ccccc2-c2c(n(C)c3ccccc23)C1=O	-	-	-	92.9	-
CCCC(=O)Nc1ccc2c(c1)C(=O)N(C)[C@@H]1CC[C@@H](CC(=O)NC3CCCC3)O[C@H]1CO2	-	-	-	0	-
COc1ccc(-c2cn(-c3ccccc3)c(=S)[nH]2)cc1OC	0	0	0	44	0
COCC(=O)Nc1c(C(=O)Nc2ccc3c(c2)OCCO3)oc2ccccc12	0	92	0	0	0
CO[C@H]1CN(C)C(=O)c2ccc(NC(=O)c3ccc(F)cc3)cc2OC[C@H](C)N(C(=O)CC2CC2)C[C@H]1C	-	-	-	0	-
CCC(C)NC(=O)COCc1cc(-c2ccc3c(c2)OCO3)on1 (stereo not given)	0	0	0	0	0
COc1ccc2c(c1OC)C(=O)N(c1cccc(C)c1)C2	0	0	-	0	0
O=C(CC1CCCC1)Nc1nc2ccccc2[nH]1	0	-	40	62	0
C[C@@H]1CN([C@H](C)CO)C(=O)c2cc(NC(=O)Cn3cnnn3)ccc2O[C@@H]1CN(C)Cc1ccc(Cl)c(Cl)c1	-	-	-	0	-
O=C(Nc1ccc(Nc2ccccc2)cc1)c1ccccc1	0	-	0	-	0
COC(=O)c1cc2c(s1)-c1ccc(OC)cc1CC2	0	0	67	-	0
Cc1ccccc1-c1cnc(C(O)c2ccc(F)cc2)[nH]1 (stereo not given)	-	-	0	-	-
CCOc1ccccc1NC(=O)CCc1c(C)nn(-c2ccc(N3CCCCC3)nn2)c1C	0	0	0	-	0
CCC(=O)N1C[C@H](C)[C@@H](OC)CN(C)C(=O)c2cc(NC(=O)c3ccc(F)cc3)ccc2OC[C@H]1C	-	-	-	0	-
C[C@@H]1CN([C@H](C)CO)C(=O)c2c(c3ccccc3n2C)-c2ccccc2CO[C@@H]1CN(C)C(=O)Nc1ccc2c(c1)OCO2	-	-	0	0	-
O=c1[nH]c(CSc2ncnc3sccc23)nc2ccccc12	56.1	0	0	-	0
SMILES	HSF1 activator	MITF act	Wnt act	esBAF inh	HSF1 inhib
COc1ccc(-c2nc(-c3ccc(Br)o3)no2)cc1OC	56.7	0	0	0	0
Cc1nc(NC(=O)/C=C/c2ccccc2)n[nH]1	0	0	39	0	0
COc1ccc(NC(=O)CSc2nc3ccccc3cc2Cc2ccccc2)cc1	0	0	0	0	0
COC(=O)C(C)Sc1ncnc2c1nnn2-c1ccc(F)cc1 (stereo not given)	126	0	-	0	0
O=C(C[C@H]1CC[C@@H](NC(=O)c2cccc(F)c2)[C@@H](CO)O1)NCCN1CCCC1	-	-	-	0	-
COc1ccc(NC(=O)Nc2nnc(-c3ccccc3F)s2)cc1	0	0	0	-	0
CCOC(=O)C(C)On1c(-c2ccc(Cl)cc2)nc2ccc([N+](=O)[O-])cc21 (stereo not given)	0	0	-	-	0
